This is part of a sample that, as a whole, favours compounds with a hit. Of some 83,000 tested, about 20% had one in any assay.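 Each cell line was grown in a 96-well plate and treated with one concentration of compound for 48 hours. Values below 10 were considered active.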
Columns and labels:
Assay in all cases: NCI-60 one-dose screen, 48 h (100 = growth as untreated, 0 = no growth, -100 = all killed)
Details in all cases: 10 µM unless noted
[1] = tested on: SR leukemia
[2] = tested on: RPMI-8226 leukemia
[3] = tested on: OVCAR-8 ovarian
[4] = tested on: OVCAR-5 ovarian
[5] = tested on: OVCAR-4 ovarian
[6] = tested on: SK-OV-3 ovarian
[7] = tested on: IGROV1 ovarian
[8] = tested on: OVCAR-3 ovarian
[9] = tested on: HS 578T breast
[10] = tested on: NCI/ADR-RES ovarian
[11] = tested on: T-47D breast
[12] = tested on: BT-549 breast
[13] = tested on: MDA-MB-435 melanoma
[14] = tested on: SW-620 colon
[15] = tested on: MCF7 breast
[16] = tested on: HCT-116 colon
[17] = tested on: HCC-2998 colon
[18] = tested on: KM12 colon

Measured: growth

COc1ccc2cc(-c3nc4ccc(C)cn4c3NCc3ccco3)c(=O)[nH]c2c1
inactive: [1] 31.5% | [2] 62.3% | [3] 78.5% | [4] 70.8% | [5] 69.3% | [6] 78.1% | [7] 63.4% | [8] 89.4% | [9] 65.3% | [10] 68.7% | [11] 47.1% | [12] 66.1% | [13] 86.8% | [14] 87.1% | [15] 74.1% | [16] 57.5% | [17] 95.6% | [18] 77.7%

NS(=O)(=O)c1ccc(C(=O)N=Nc2c(O)[nH]c3ccc(Cl)cc23)cc1
inactive: [1] 95.3% | [2] 98.5% | [3] 95% | [4] 110% | [5] 99.7% | [6] 108% | [7] 98.1% | [8] 113% | [9] 99.5% | [10] 102% | [11] 97.2% | [12] 98.8% | [13] 105% | [14] 100% | [15] 89.2% | [16] 99.4% | [17] 114% | [18] 102%

CC(C)(Sc1cc(C(C)(C)C)c(O)c(C(C)(C)C)c1)Sc1cc(C(C)(C)C)c(OC(=O)CCC(=O)O)c(C(C)(C)C)c1
inactive: [1] 78.6% | [2] 30.3% | [3] 41.3% | [4] 87% | [5] 67% | [6] 80.3% | [7] 55.9% | [8] 46.8% | [9] 67.4% | [10] 61.5% | [11] 31.4% | [12] 54.8% | [13] 47.2% | [14] 44.9% | [15] 35.8% | [16] 28.3% | [17] 42.9% | [18] 33.3%

Reference: PubChem BioAssay (NCI)
